The results in this text go back to PubChem BioAssay (NCATS).

Inconclusive results are not listed. Entries that show only a call come without a potency. Activity calls are given as the source filed them. Calls follow the shape of the dose curve; as a rule, active = well fitted cell-killing curve with a large enough effect; inconclusive = small, poorly fitted or top-dose-only effect; inactive = flat fitted curve, though single readings scatter.
Potency is read from the fitted curve at half-maximal effect.

This test is described as follows: Cell Viability - LYMP2-010 (AID 981).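 Also: cells exposed to compound for 24 hours at 37 °C; nearly all actives have a fitted effect of over 55% in size.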 Particulars: LYMP2-010 lymphoblastoid cell viability, qHTS; series mostly up to 92.2 µM. In outline: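 CellTiter-Glo ATP luminescence measured cytotoxicity after 24 h compound exposure at 37 C. LYMP2-010 cells were seeded at 2500/well, with tetraoctylammonium bromide as control; concentration-response curves gave AC50 values by the Hill equation.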
As to `Cc1cc(Nc2ccc(O)cc2)ccc1N`, the Potency is 31.6 µM (active).
The value for `CN(C)c1ccc(C2(c3ccc(N(C)C)cc3)OC(=O)c3cc(N(C)C)ccc32)cc1` was “inactive”; that for `O=C(OCC(COC(=O)c1ccccc1)(COC(=O)c1ccccc1)COC(=O)c1ccccc1)c1ccccc1` was “inactive”; that for `CC(=O)Nc1ccc(C(=O)CCl)cc1` was 3.98 µM (active).
Regarding `Nc1ccc2cc3ccccc3cc2c1`, the Potency result was “inactive”.
The value for `c1ccc2c(c1)-c1cccc3c1c-2cc1ccccc13` was “inactive”; that for `O=C=Nc1ccc(Cc2ccc(N=C=O)cc2)cc1` was “inactive”; that for `O=[N+]([O-])c1cc([N+](=O)[O-])c2ccc(S(=O)(=O)O)cc2c1O` was “inactive”.
The value for `Cc1cc(O)c(C(C)(C)C)cc1Sc1cc(C(C)(C)C)c(O)cc1C` was 31.6 µM (active).
The value for `CCC(C)Nc1ccc(NC(C)CC)cc1` (configuration not stated) was 3.16 µM (active); that for `CNc1ccc(O)cc1` was 3.16 µM (active); that for `C=CC(=O)OCCOCCOC(=O)C=C` was 15.8 µM (active).
Regarding `O=C1OC2(c3cc(Br)c(O)c(Br)c3Oc3c2cc(Br)c(O)c3Br)c2c(Cl)c(Cl)c(Cl)c(Cl)c21`, the Potency entry was “inactive”.
The value for `Oc1ccc2cc(SSc3ccc4cc(O)ccc4c3)ccc2c1` was 39.8 µM (active); that for `c1ccc2c(c1)ccc1cc3c(ccc4ccccc43)cc12` was “inactive”; that for `C=C(C)c1ccccc1` was “inactive”.
Then `O=C1OC(O)C(C(Cl)Cl)=C1Cl` (configuration not stated), with 15.8 µM (active).
